Assay outcomes from PubChem.
The list is not random: actives were taken first. Their share in the collection is about 3%.
KDM4E inh: blocks human JMJD2E demethylase activity. Potency, µM (series often up to 57.1 µM), hits mostly inhibitors. JMJD2E catalytic domain, FDH-coupled NADH fluorescence (FDH is formaldehyde dehydrogenase). hit rate 1.6% among 230,000; active = well fitted inhibition curve with a large enough effect, not every such curve was filed as active; inconclusive = small, poorly fitted or top-dose-only effect, or another doubt; inactive = no such curve, though single readings can be large or run the other way; note: nearly all actives have a fitted effect of over 50% in size
Target sequence (B2RXH2 1-337 limits assumed): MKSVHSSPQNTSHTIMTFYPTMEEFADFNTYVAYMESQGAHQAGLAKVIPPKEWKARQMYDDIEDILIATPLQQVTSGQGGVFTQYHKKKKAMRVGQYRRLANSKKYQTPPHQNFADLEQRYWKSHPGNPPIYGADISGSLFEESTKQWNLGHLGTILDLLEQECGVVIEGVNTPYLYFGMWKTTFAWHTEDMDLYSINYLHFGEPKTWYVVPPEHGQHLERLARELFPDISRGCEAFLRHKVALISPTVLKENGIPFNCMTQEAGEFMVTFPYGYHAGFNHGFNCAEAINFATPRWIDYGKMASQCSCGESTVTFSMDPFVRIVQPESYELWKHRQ
Tau fluor cs: counter-screen for tau fibril formation inhibitors. AID 1463. tau K18 P301L Alexa594 fluorescence, heparin fibrillization. hit rate 0.93% among 280,000. Potency, µM (doses to about 57.7 µM); note: nearly all actives have a fitted effect of over 55% in size
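Human K18 P301L tau (15 uM unlabeled plus 0.24 uM Alexa 594-labeled, final) in 100 mM sodium acetate pH 7 was mixed with compound and 20 uM heparin and incubated 6 hr at 37 C.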
Tau FP inhib: inhibitors of human tau fibril formation; K18 P301L tau heparin fibrillization, Alexa594 FP, 6 h; P10636; Potency, µM (highest dose often 57.7 µM), actives largely listed as inhibitors; hit rate 0.39% among 280,000; AID 1468; note: nearly all actives have a fitted effect of over 55% in size
Target sequence (P10636 561-689 P618L limits assumed): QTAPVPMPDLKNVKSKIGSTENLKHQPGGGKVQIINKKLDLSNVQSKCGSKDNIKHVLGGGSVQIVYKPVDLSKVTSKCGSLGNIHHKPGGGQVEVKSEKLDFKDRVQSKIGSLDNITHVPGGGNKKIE
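Recombinant K18 P301L […], labeled with Alexa 594 at 0.24 uM over 15 uM unlabeled; heparin inducer 20 uM final; 37 C, 6 hr; FP endpoint.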
Tau ThT inhib: blocks human tau fibril formation measured by thioflavin T | recombinant tau K18 P301L, heparin-induced fibrillization, ThT fluorescence | hit rate 2.1% among 270,000 | P10636 | Potency, µM (series often up to 57.4 µM), usual class: inhibitors; note: nearly all actives have a fitted effect of over 55% in size
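Using a mix of unlabeled (15 uM) and Alexa 594-labeled (0.24 uM) tau K18 P301L, heparin-triggered fibrillization over 6 hr at 37 C was scored by ThT fluorescence.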
FBPA coupling cs: coupling enzyme interference in Giardia aldolase counter-screen; coupling enzyme system counterscreen, AmpLite Red fluorescence; activity change, negative = inhibition, % at 58.2 µM, hits read low; hit rate 0.67% among 290,000; AID 2472; in the data active = activity change below about -30%
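First, compound is pin-transferred into glyceraldehyde-3-phosphate coupling-enzyme reagent at 57.5 uM final and held 10 min at RT. Next, substrate, coupling system and AmpLite Red are added. After 20 min RT, fluorescence (525/598 nm) is read.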
Numbers stand for hits; i = inactive; ? = inconclusive; nt = not tested or not shown; [ ] = remark or other dose. Unless noted, calls come from the whole dose curve; as a rule, active = well fitted curve in the direction sought with a large enough effect; inconclusive = small, poorly fitted or top-dose-only effect, or another doubt; inactive = no such curve, though single readings can be large; an effect the other way counts as inactive or inconclusive.

SMILES	KDM4E inh	Tau fluor cs	Tau FP inhib	Tau ThT inhib	FBPA coupling cs
O=C(/C(=C/O)N=Nc1ccccc1)c1ccc(Cl)cc1	i	i	i	?	i
O=C1CC(N(CCc2ccccc2)C(=S)Nc2ccccc2)C(=O)N1c1ccc(Br)cc1 (configuration not stated)	i	?	7.94µM	?	i
CCCCCCCC1=Cc2ccc(F)cc2C(C(C(C)=O)C(=O)OC)N1C(=O)OC (configuration not stated)	i	i	?	i	i
COCCNC(=O)CSc1nc2cc3c(cc2c(=O)n1CCCC(=O)NCc1ccc(OC)cc1)OCO3	i	i	i	i	i
COc1ccc(OC)c(/C=N/NC(=O)c2ccc(=O)[nH]n2)c1	i	i	i	i	i
Cc1cccnc1Nc1nc(-c2ccc(O)cc2)cs1	i	18µM[quencher]	i	13µM	i
CCN(CC)CCOC(=O)c1ccc(NC(=O)c2cn(-c3ccccc3)nc2-c2cccs2)cc1	?	8.91µM[quencher]	11.2µM	i	i
CCCCCCCCCCCCCCCCCC(=O)NCC(COP(=O)([O-])OCC[N+](C)(C)C)OCC (configuration not stated)	i	i	i	?	nt
CCn1c(SCC(=O)NNC(=O)c2ccc(OC)cc2)nnc1-c1ccco1	i	i	i[2.34 µM]	5.6µM	i
O=C1C2C(c3ccccc3)CC=CC2C(c2ccc3ccccc3c2)N1Cc1ccccc1 (configuration not stated)	nt	nt	nt	nt	i
O=C(O)CCCNc1cc(N2CCC3(CC2)OCCO3)c2noc3c2c1C(=O)c1ccccc1-3	?	?	?	25µM	-39
O=c1[nH]c2cc(Cl)c(O)cc2o1	nt	nt	nt	nt	i
Cc1nn(-c2ccccc2)c(C)c1/C=N\N1CCN(c2ccc(Cl)cc2)CC1	i	?	i	8.9µM	i
Nc1nc2c(c(=O)[nH]1)C(c1ccccc1)C1=C(N2)c2ccccc2C1=O (configuration not stated)	?	?	i	6.31µM	i
CCOC(=O)Cc1csc(NC(=O)c2ccc(C)cc2)n1	i	i	i	i	i
COc1ccccc1N1CCN(CC(O)COc2c(OC)cccc2OC)CC1 (configuration not stated)	i	?	?	20µM	i
OCCN(CCO)c1ccc(C(c2ccccc2Cl)c2ccc(N(CCO)CCO)cc2Cl)c(Cl)c1	i	11µM[quencher]	i	?	i
COc1ccc(/C=C2/CCCC(C(=O)C(F)(F)F)=C2O)cc1OC	?	i	i	?	i
Cc1ccccc1CNC(=O)Nc1ccc2c(c1)N(C)C(=O)c1ccccc1S2	nt	i	i	i	nt
Cn1c(SCC(=O)N/N=C/c2ccc([N+](=O)[O-])s2)nnc1-c1ccc(Cl)cc1	i	?	i	?	i
O=C(CNc1ccc2ccccc2c1)N/N=C/C=C/c1cccc([N+](=O)[O-])c1	i	7.1µM[quencher]	i	?	i
C=C(C)CN(CC)c1nc(N)c(C#N)c(CC#N)c1C#N	?	i	i	i	i
CCOc1ccccc1CNc1ccc(O)cc1	i	?	8.9µM	7.1µM	-39
O=C(CSc1nc2cc(Cl)c(Cl)cc2[nH]1)c1ccc2c(c1)OCO2	i	?	?	?	i
CC(=O)Nc1ccc2nc(NC(=O)c3cccs3)sc2c1	?	i	i	nt	i
SMILES	KDM4E inh	Tau fluor cs	Tau FP inhib	Tau ThT inhib	FBPA coupling cs
CC(C)(C)NC(=O)NC(=O)CSc1ncn[nH]1	i	i	i	i	i
O=C(NC1(O)C(=O)c2ccccc2C1=O)c1ccccc1	?	i	?	2.82µM	i
COc1ccc(NC(=O)Nc2c[nH]c(=O)[nH]c2=O)c(OC)c1	nt	i	i	i	nt
CCOc1ccc(NCc2cccn2-c2nnc(N3CCC(C(=O)NCCc4ccc(OC)c(OC)c4)CC3)s2)cc1	nt	?	i	?	nt
Nc1c(C(=O)Nc2ccc(F)cc2)sc2nc(-c3ccco3)ccc12	?	?	i	6.3µM	i
COc1ccc2ccccc2c1/C=N/NC(=S)Nc1cc(S(=O)(=O)N2CCOCC2)ccc1N1CCOCC1	?	i	i	i	i
COc1ccc(-n2c(C)cc(/C=N/Nc3nnc(C)n3N)c2C)cc1	?	i	?	28µM	i
CCCCN(CCCC)CC(O)Cn1cc(/C=C/C(=O)c2ccccc2)c2ccccc21 (configuration not stated)	nt	?	i	?	nt
Cc1ccc(S(=O)(=O)Nc2cccc3ncccc23)s1	i	i	i	i	-40.2
O=C(Nc1cccc(Cl)c1)Nc1nnc(CSCCOc2ccc(Cl)cc2)s1	i	?	7.9µM	i	i
O=C(Nc1cccc(C(F)(F)F)c1)c1cccnc1NCCc1ccccc1	i	?	14.1µM	i	i
CCOc1cccc(/C=N/NC(=O)c2cc(-c3cccn3C)n[nH]2)c1O	31.6µM	?	i	?	i
Cc1cccc(CNC(=O)CCCn2c(=O)c3cccn3c3ccc(F)cc32)c1	nt	i	i	i	nt
O=C(CSc1nc2ccc(N3CCOCC3)cc2c(=O)n1CCc1ccccc1)NCC1CCCO1 (configuration not stated)	?	?	i	?	-31.5
Cc1ccc(S(=O)(=O)Nc2nc3ccccc3nc2Nc2cccc(S(=O)(=O)N3CCCC3)c2)cc1	?	i	i	?	i
COc1cc(OC)c(NS(=O)(=O)c2c(C)nc3sc(C)cn3c2=O)cc1Cl	nt	i	i	i	nt
C/C(=N\NC(=O)CCc1c[nH]c2ccccc12)c1ccc([N+](=O)[O-])cc1	i	?	i	10µM	i
COc1cc(C(=O)O[C@H]2C/C(C)=C/CC/C(C)=C/[C@@H](O)C2C(C)C)ccc1O (some centres not stated)	nt	nt	nt	nt	i
Clc1ccc(-n2c(Cc3ccccc3)nnc2SCc2nc(-c3cccs3)no2)cc1	nt	i	i	i	nt
O=C(CSc1nc(-c2ccccc2)c(-c2ccccc2)[nH]1)Nc1nccs1	?	14.1µM[quencher]	i	?	i
C/C(=C\C(=S)Nc1ccccc1)Nc1cccc2ccccc12	?	i	i	?	-49
N#CC1=C(N)Oc2c(O)cc3ccccc3c2C1c1ccsc1 (configuration not stated)	?	15.8µM[quencher]	?	?	i
CCOC(=O)c1c(C)[nH]c(O)c1C=Nc1ccccc1	i	i	i	?	i
CCOc1ccc(-c2csc(/C(C#N)=C\c3ccc(O)c([N+](=O)[O-])c3)n2)cc1	i	7.08µM[quencher]	?	1.26µM	i
CC(C)(Oc1ccc(Cl)cc1)C(=O)Nc1nnc2n1CCS2	nt	i	i	i	nt
Cc1cc(C)c(/C=C/c2onc(C)c2S(=O)(=O)N2CCC(C(=O)N3CCN(c4ccccc4)CC3)CC2)c(C)c1	nt	i	i	i	nt
CCCN1C(=O)/C(=C/c2c(N3CCNC(=O)C3CC(=O)OCC)nc3c(C)cccn3c2=O)SC1=S (configuration not stated)	i	i	i	13µM	i
O=C(Nn1c(O)c(C=C2N=c3ccccc3=N2)sc1=S)c1ccc(Cl)cc1	i	7.9µM[quencher]	?	11µM	i
O=C(N=Nc1c(O)[nH]c2ccc(Br)cc12)c1ccccc1-n1cccc1	i	14.1µM[quencher]	?	?	i
N#CC1(C#N)C2=C(CCCC2)NC(c2ccccc2)C1(C#N)C#N (configuration not stated)	?	?	?	25.1µM	i
